What follows are targets tested with CN[C@@H]1C[C@H]2O[C@@](C)([C@@H]1OC)n1c3ccccc3c3c4c(c5c6ccccc6n2c5c31)C(=O)NC4 [staurosporine] (assay: log2 fold change of tryptic peptide abundance, ligand vs vehicle (limited proteolysis) (log2 ratio); higher = more trypsin-susceptible (destabilized)). Conditions: ligand concentration: 20 uM; sample: mouse liver crude lysate; replicate design: treated separately.
Sequence of UniProt Q04899 (Q04899 whole entry): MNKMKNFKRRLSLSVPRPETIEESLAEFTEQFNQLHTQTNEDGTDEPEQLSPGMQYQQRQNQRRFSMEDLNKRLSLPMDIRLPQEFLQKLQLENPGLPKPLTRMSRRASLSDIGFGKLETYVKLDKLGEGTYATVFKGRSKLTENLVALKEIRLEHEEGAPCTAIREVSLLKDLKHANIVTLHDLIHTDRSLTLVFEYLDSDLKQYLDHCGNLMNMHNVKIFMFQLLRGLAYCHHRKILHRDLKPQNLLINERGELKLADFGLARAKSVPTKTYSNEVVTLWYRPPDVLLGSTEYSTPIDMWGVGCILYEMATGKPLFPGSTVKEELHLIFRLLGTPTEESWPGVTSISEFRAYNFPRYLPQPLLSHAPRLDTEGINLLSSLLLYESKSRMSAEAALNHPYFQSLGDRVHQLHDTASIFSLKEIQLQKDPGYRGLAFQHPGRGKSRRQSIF
Sequence of UniProt O55125 (O55125 whole entry): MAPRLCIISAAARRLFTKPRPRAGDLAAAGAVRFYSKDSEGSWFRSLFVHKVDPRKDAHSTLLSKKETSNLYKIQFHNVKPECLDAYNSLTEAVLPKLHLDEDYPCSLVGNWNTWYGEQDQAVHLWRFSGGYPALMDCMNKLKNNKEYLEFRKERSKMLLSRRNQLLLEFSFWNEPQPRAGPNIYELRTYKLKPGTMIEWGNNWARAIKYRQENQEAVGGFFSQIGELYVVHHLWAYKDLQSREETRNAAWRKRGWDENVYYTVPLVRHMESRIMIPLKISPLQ
Sequence of UniProt Q9DBG5 (Q9DBG5 whole entry): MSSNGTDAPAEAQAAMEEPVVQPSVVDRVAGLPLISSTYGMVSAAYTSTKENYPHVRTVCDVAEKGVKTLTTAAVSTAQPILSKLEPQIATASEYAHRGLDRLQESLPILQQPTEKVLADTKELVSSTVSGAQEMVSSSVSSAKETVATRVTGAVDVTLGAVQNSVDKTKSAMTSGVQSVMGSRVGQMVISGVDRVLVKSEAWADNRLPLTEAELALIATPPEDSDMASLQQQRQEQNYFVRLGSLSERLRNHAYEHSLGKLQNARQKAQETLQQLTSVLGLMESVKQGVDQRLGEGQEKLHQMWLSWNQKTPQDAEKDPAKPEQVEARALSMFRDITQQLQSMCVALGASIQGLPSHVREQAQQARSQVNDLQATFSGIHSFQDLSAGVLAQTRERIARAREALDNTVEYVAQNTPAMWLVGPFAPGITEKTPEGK
Sequence of UniProt Q3TLP5 (Q3TLP5 whole entry): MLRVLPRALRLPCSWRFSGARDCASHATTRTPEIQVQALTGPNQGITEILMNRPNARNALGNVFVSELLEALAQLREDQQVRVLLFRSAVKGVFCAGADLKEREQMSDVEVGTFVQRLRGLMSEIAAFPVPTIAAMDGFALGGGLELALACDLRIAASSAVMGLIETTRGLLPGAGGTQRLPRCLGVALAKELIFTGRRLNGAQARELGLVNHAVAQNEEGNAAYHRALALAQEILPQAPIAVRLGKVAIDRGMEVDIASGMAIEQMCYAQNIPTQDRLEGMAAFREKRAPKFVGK
Sequence of UniProt P12710 (P12710 whole entry): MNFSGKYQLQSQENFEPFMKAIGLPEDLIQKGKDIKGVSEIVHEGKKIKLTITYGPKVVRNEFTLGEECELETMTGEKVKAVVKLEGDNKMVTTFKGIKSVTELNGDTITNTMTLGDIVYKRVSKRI
Sequence of UniProt Q62120 (Q62120 whole entry): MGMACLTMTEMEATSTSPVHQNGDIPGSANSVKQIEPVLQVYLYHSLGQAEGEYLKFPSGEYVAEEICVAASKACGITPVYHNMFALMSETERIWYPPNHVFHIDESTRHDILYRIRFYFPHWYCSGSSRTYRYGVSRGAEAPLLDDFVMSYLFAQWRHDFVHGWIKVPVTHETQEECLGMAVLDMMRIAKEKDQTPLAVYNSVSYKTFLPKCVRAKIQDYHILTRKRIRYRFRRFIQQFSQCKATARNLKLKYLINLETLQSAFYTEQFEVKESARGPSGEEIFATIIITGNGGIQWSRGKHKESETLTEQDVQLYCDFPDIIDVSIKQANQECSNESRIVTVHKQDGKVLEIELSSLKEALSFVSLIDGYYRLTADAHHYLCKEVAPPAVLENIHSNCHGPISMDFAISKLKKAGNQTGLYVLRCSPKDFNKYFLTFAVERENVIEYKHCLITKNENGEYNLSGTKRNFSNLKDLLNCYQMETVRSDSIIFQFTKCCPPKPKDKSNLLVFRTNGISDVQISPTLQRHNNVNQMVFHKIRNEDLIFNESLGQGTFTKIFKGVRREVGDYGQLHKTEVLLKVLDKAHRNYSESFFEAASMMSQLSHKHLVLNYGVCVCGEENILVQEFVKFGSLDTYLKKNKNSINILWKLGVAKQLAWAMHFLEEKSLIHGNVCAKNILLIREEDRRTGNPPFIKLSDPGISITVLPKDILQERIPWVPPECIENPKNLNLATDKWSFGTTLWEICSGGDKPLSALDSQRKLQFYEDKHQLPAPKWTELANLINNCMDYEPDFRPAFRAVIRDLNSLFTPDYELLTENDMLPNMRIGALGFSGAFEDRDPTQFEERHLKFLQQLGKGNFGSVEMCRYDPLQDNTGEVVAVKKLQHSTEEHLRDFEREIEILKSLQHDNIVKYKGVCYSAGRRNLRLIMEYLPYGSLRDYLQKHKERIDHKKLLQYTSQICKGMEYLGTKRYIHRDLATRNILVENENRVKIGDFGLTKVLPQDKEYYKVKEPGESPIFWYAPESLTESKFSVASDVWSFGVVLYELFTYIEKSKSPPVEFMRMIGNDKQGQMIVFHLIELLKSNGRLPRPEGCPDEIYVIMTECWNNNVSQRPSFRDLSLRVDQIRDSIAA
Sequence of UniProt Q9R117 (Q9R117 whole entry): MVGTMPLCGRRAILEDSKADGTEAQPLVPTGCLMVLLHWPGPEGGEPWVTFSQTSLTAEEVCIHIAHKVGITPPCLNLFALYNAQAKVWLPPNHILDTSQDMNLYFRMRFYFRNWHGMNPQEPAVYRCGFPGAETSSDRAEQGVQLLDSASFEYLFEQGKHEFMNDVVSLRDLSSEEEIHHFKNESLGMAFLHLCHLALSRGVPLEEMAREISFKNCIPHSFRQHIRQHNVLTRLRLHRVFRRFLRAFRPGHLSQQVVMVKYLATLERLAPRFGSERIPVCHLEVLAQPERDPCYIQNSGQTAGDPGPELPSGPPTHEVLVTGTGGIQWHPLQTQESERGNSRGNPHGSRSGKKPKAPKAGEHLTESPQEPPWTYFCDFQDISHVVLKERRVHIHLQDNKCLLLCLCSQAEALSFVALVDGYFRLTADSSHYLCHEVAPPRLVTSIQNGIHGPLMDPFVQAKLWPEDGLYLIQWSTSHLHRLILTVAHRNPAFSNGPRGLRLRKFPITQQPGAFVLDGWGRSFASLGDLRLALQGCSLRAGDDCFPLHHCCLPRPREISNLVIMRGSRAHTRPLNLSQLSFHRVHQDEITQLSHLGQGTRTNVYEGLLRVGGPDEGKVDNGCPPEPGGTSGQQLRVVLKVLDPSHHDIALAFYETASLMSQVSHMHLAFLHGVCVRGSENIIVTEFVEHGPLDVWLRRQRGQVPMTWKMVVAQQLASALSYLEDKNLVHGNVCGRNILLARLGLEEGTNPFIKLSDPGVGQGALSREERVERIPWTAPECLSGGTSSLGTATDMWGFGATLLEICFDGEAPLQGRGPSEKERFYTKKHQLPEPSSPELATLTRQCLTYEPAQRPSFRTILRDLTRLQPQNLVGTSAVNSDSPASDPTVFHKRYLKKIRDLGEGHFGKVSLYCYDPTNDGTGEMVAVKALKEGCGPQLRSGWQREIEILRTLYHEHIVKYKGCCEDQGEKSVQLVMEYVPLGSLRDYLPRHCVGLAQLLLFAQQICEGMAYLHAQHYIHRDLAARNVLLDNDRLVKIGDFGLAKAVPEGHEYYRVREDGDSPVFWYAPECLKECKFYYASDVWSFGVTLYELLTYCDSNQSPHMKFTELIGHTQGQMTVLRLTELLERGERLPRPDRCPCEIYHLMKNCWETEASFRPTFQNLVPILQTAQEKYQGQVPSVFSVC
Sequence of UniProt P50285 (P50285 whole entry): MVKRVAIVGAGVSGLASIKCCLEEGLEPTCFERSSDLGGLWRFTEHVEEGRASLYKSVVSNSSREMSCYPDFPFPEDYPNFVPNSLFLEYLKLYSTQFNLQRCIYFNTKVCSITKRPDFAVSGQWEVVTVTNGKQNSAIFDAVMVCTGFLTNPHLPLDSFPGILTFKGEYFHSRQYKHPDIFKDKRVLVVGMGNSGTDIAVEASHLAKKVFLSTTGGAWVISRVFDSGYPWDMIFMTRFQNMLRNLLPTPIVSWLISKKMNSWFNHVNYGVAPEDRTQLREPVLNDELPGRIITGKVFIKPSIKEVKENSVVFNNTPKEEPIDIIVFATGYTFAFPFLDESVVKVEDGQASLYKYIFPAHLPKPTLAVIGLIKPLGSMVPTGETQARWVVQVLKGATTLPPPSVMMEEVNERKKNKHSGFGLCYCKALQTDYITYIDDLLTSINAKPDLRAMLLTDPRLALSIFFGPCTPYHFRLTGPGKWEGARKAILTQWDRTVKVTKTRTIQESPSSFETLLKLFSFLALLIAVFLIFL
Sequence of UniProt Q91V04 (Q91V04 whole entry): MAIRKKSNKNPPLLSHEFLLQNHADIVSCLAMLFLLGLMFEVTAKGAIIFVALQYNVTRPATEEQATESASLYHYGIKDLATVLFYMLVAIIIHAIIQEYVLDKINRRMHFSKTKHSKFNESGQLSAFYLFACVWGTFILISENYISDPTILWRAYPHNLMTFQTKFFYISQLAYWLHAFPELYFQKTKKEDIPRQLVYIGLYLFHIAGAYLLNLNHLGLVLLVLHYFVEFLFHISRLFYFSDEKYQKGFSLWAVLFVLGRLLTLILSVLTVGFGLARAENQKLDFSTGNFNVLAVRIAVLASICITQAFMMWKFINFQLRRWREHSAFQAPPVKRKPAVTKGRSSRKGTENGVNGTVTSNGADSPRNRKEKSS
“UniProt Q9DBG5 (peptide sequence: VGQMVISGVDR, peptide start residue: 185)” gave a log2 fold change of 0.534. For “UniProt Q04899 (peptide sequence: HANIVTLHDLIHTDR, peptide start residue: 176)”, the log2 fold change was -3.35. “UniProt Q62120 (peptide sequence: VLPQDKEYYK, peptide start residue: 1000)” gave a log2 fold change of -1.02. “UniProt Q9R117 (peptide sequence: NVLLDNDR, peptide start residue: 1025)” was tested, and the log2 fold change was -1.42. “UniProt P12710 (peptide sequence: DIKGVSEIVHEGK, peptide start residue: 34)” showed a log2 fold change of 0.719. “UniProt Q9JI10 (peptide sequence: AGNILLNTEGHAK, peptide start residue: 149)” showed a log2 fold change of -3.04. “UniProt P50285 (peptide sequence: TQLREPVLNDELPGR, peptide start residue: 277)” showed a log2 fold change of 0.327. With “UniProt Q3TLP5 (peptide sequence: GLLPGAGGTQR, peptide start residue: 170)” the log2 fold change was 0.658. Target “UniProt O55125 (peptide sequence: NNKEYLEFR, peptide start residue: 144)” has a log2 fold change of 0.432. For “UniProt Q8VCH6 (peptide sequence: LTQGETLR, peptide start residue: 368)”, the log2 fold change was 0.499. Target “UniProt Q91V04 (peptide sequence: EHSAFQAPPVKR, peptide start residue: 325)” has a log2 fold change of 3.7.

Source: the supplement of paper PMC12819154, “High-throughput peptide-centric local stability assay extends protein–ligand identification to membrane proteins, tissues and bacteria” (Nature Structural & Molecular Biology, 2025)
